# Shown are actives, neighbours in structure and some others; about 7.3% of the full set was active somewhere.
# FLuc modulator: qHTS profiling assay for firefly luciferase inhibitor/activator using purifed enzyme and Km concentrations of substrates (counterscreen for miR-21 project); Luciferin 4-monooxygenase (Photinus pyralis), P08659; purified FLuc, Km substrates, luminescence inhibition; Potency, µM (doses to about 57.5 µM), for the others: at the highest dose activity change, negative = inhibition, usual class: inhibitors; hit rate 6.9% among 360,000;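 also: plate controls were vehicle for no effect and reference inhibitor for full effect; nearly all actives have a fitted effect of over 55% in size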
# Target sequence (P08659 whole entry, looked up): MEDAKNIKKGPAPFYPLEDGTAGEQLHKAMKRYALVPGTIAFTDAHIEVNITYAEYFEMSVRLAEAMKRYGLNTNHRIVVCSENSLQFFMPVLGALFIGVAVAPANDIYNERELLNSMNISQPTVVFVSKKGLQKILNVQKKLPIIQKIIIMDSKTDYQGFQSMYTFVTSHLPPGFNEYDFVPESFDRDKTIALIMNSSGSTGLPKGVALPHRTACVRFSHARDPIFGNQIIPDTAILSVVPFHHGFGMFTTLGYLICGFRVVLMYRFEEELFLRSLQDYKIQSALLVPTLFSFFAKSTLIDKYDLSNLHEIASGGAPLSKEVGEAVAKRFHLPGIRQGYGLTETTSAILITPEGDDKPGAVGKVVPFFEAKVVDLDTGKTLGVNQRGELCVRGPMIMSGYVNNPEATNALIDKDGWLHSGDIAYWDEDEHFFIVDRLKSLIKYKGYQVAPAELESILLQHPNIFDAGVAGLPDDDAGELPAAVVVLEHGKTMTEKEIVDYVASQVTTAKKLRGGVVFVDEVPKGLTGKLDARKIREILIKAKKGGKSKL
#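 Purified P. pyralis luciferase (10nM final) with 10uM D-luciferin and 10uM ATP (Km levels) in 50mM Tris acetate pH 7.5, 10mM Mg acetate, 0.01% Tween-20, 0.05% BSA; qHTS 6-point titration, ~60 µM downward; luminescence read.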
# Rab9 promoter act: qHTS Assay for Rab9 Promoter Activators; Huh7 Rab9 promoter-luciferase reporter, luminescence, 24 h; Potency, µM (titrated, usually from 9.22 µM), inactives show at the highest dose activation, negative = inhibition, hits mostly activators; hit rate 2.8% among 320,000; AID 485297, 2010; also: % of control where 0% means no effect; nearly all actives have a fitted effect of over 60% in size
#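 Rab9 promoter-driven luciferase in stably transfected Huh7 cells; 1500 cells/well rested 2 h, exposed to compound in DMSO for 24 h at 37 °C, 5% CO2. Luminescence read 10 min after adding luciferase reagent at ambient temperature.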
# Luc counter: Counterscreen for Luciferase (Kinase-Glo TM) Inhibition; Kinase-Glo luciferase, ATP luminescence, 8 min; Potency, µM (top dose mostly 38.3 µM), inactives show at the top dose activity change, negative = inhibition, actives largely listed as inhibitors; hit rate 0.28% among 200,000; also: % is scaled to controls: 0 for no effect and ±100 for the full control effect; nearly all actives have a fitted effect of over 60% in size
#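 Substrate mix (final 50 mM imidazole pH 7.2, 50 mM KCl, 7 mM MgCl2, 10 uM ATP, 0.01% Tween 20, 0.05% BSA) plus pin-tool compound, then Kinase-Glo detection mix; 8 min ambient, luminescence read.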
# ELG1 genotox: qHTS screen for small molecules that induce genotoxicity in human embryonic kidney (HEK293T) cells expressing luciferase-tagged ELG1; Potency, µM (titrated, usually from 46 µM), for inactives: at the top dose activity change, positive = activation, actives largely listed as activators; hit rate 1.3% among 330,000; HEK293T ELG1-luciferase reporter, luminescence, 16 h; also: % of control where 0% means no effect; nearly all actives have a fitted effect of over 60% in size
#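 Quantitative HTS format in 1536-well plates. HEK293T ELG1-luciferase reporter cells receive test compound and are incubated 16 hr at 37 °C, 5% CO2; ONE-Glo added, 30 min room temperature, then luminescence read.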
# NPC1 promoter act: qHTS Assay for NPC1 Promoter Activators. Huh7 NPC1 promoter luciferase reporter, 24 h. Potency, µM (series often up to 9.22 µM), for the others: at the top dose activation, actives largely listed as activators. hit rate 2.4% among 320,000; also: % of control where 0% means no effect; nearly all actives have a fitted effect of over 60% in size
#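 NPC1 promoter–luciferase Huh7 cells; 24 h compound; luminescence.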
# SMN2 splice enh: qHTS Assay for Enhancers of SMN2 Splice Variant Expression. HEK293 SMN2-luciferase splicing reporter, luminescence, 30-36 h. Potency, µM (titrated, usually from 46.1 µM), inactives show at the highest dose activity change, positive = activation, hits mostly activators. hit rate 2.8% among 210,000. AID 1458, 2008; also: % of control where 0% means no effect; nearly all actives have a fitted effect of over 55% in size
#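 HEK293 cells carry an SMN2 […]–luciferase reporter in which exon 7 inclusion puts luciferase in frame. Cells were plated 10-12 h before compound addition, then incubated 30-36 h at 37C. ONE-Glo luminescence was read; sodium butyrate at 4.5 mM final served as control.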
# The depositor's hits bear a star; u = inconclusive; x = no result given; [ ] = another dose, or the depositor's remark. Calls follow the shape of the dose curve; as a rule, active = well fitted curve in the direction sought with a large enough effect; inconclusive = small, poorly fitted or top-dose-only effect, or another doubt; inactive = no such curve, though single readings can be large; an effect the other way counts as inactive or inconclusive. Potency is read from the fitted curve at half-maximal effect.
SMILES,FLuc modulator,Rab9 promoter act,Luc counter,ELG1 genotox,NPC1 promoter act,SMN2 splice enh
COC(=O)C1=C(C)C(c2ccc(OC)cc2OC)NC(=O)N1 (configuration not stated),-3.4%,-7.2%,-0.6%,5.2%,7.4%,-17.1%
CCN(CC)c1ncnc2c1cnn2Cc1ccc(C)cc1,4.6%,-5.1%[1.84 µM],x,-1.0%,2.2%,x
Cc1ccc(C(=O)N2c3ccc(C)cc3C(C)(c3ccccc3)CC2(C)C)cc1 (configuration not stated),-4.5%,x,x,x,x,-27.4%
Cc1ccc(NC(=O)c2cccc(NC(=O)/C=C/c3ccco3)c2)cc1C,1.9µM*,3.16µM*,-1.4%,0.0%,u,17.8µM*
COc1ccccc1-n1cnc2cc(NCc3ccco3)ccc21,19µM*,5.0%,-0.3%,u,-3.0%,7.1%
Cc1c(C(=O)Nc2cnccn2)oc2ccccc12,15.1µM*,29.2%,1.1%,u,14.1%,11.2µM*
CCc1ccc(-n2c(=O)c3cccnc3n2CC(=O)Nc2cc(F)ccc2F)cc1,0.0%,x,x,x,x,x
Fc1cccc(Cl)c1CN1CCN(c2nc3ccccc3s2)CC1,5.36µM*,2.51µM*,x,14.6µM*,2.51µM*,x
CCC(=O)Nc1ccc(-c2nc3ncccc3o2)cc1C,-17.8%,x,x,x,x,u
CNC(=O)c1ccc(NC(=O)c2nsc3ccccc23)cc1,1.51µM*,x,x,x,x,2µM*
Cc1sc2nc3n(c(=O)c2c1C)Cc1ccccc1-3,3.79µM*,u,-23.8%,u,25.8%,14.1µM*
C=CCSc1nnc2c(n1)[nH]c1c(C)cccc12,9.53µM*,u,9.9%,u,3.55µM*,-19.2%
CCN(CC)S(=O)(=O)c1cc(-c2nnc(Nc3ccc(OC)c(C(N)=O)c3)c3ccccc23)ccc1C,u,x,x,x,x,-39.9%
COc1cc(/C=C(\C#N)c2nc3ccc(C)cc3[nH]2)c([N+](=O)[O-])cc1OC,-5.3%,-1.2%,-3.8%,-1.5%,-0.5%,-25.4%
Cc1ccc(-c2cc(C(=O)Nc3ccncc3)c3ccccc3n2)cc1,10.7µM*,0.1%,x,0.4%,-2.6%,x
Cc1ccc(NC(=O)c2oc3c(c2C)-c2[nH]ncc2CC3)c(Cl)c1,-11.0%,x,x,x,x,x
O=C(c1cc2ccccc2oc1=O)N1CCN(c2ccc(Cl)cc2)CC1,-0.1%,x,x,x,x,0.5%
Cc1cccc(Nc2nc(-c3ccncc3)cs2)c1,16.9µM*,u,1.4%,2.9%,0.7%,-3.7%
COC(=O)c1cc2occc2n1Cc1nc(-c2cccc(Br)c2)oc1C,-2.8%,x,x,x,x,-9.0%
CN1CCC(Oc2ccccc2Sc2ccc(C(F)(F)F)cc2)CC1,0.6%,-0.4%,-3.5%,1.8%,-5.9%,-59.3%
Cc1ccc(-c2cn3nc(-c4ccccc4)c(-c4ccccc4)nc3n2)cc1,-13.3%,1.7%,x,0.0%,3.7%,x
Cc1c(C)c2ccc(OCC(=O)N(C)C)c(C)c2oc1=O,-16.5%,-1.0%,1.3%,u,-0.8%,u
O=C(N/N=C/c1ccccn1)c1ccc(Cl)cc1,8.49µM*,3.16µM*,x,18.3µM*,u,x
COc1ccccc1NC(=O)C(=O)N/N=C(\C)CC(=O)Nc1ccccn1,u,-15.8%,-2.7%,0.1%,1.8%,-1.1%
COCCN(CCOC)C(=O)c1ccc(CSc2nc3ccccc3s2)cc1,16.9µM*,17.4%,x,12.2%,26.5%,x
CCOc1ccc(C(=O)Nc2ccccc2-c2ccccc2)cc1Cl,-1.9%,1.9%,1.6%,-0.3%,-2.7%,-14.7%
COCC(=O)N1CCC2(CC1)CN(c1cccc(-c3ccccc3)c1)C2,x,x,-0.5%,x,x,-7.5%
Cc1cccc(-c2cc3nc(-c4ccccc4)cc(=O)n3[nH]2)c1,7.57µM*,2.82µM*,x,u,2µM*,x

# Bioassay records (PubChem)
